Assay outcomes as filed in PubChem.
HIF-2a block = blocks HIF-2a reporter activity. 360,000 compounds, 0.72% hits. 786-0 RCC cells HIF-2a reporter, luciferase luminescence, overnight. inhibition, % at 18.8 µM;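 active = inhibition of the luminescence signal of 40% or more relative to plate controls, in a single-dose primary screen at 18.75 µM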
CF NFkB inh = blocks PAF-induced NF-kB reporter in cystic fibrosis cells; KKLEB NF-kB-GFP reporter, GFP fluorescence overnight; inhibition, % at 5 µM; 360,000 compounds, 0.86% hits; AID 588850;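 active = at least 50% inhibition at 5 µM, scaled per plate between neutral and stimulator controls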;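 note: PAF is a Pseudomonas aeruginosa culture filtrate used as stimulus; plate controls were PAF-stimulated DMSO wells for no effect and unstimulated DMSO wells for full effect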
KKLEB cytotox = reduces viability of KKLEB cystic fibrosis airway cells; KKLEB CF airway cells viability, ATPlite luminescence, overnight; stronger effect = lower value; cells stimulated with P. aeruginosa culture filtrate; activity change (cytotoxicity), % at 5 µM; 360,000 compounds, 0.36% hits;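 active = corrected activity change at or below -50% at 5 µM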
hiPSC survival = enhancers of human iPSC single-cell survival; hiPSC single-cell survival, ATPlite luminescence; 100% = ROCK inhibitor wells, 0% = DMSO; survival enhancement, % at 20 µM; 360,000 compounds, 0.044% hits; AID 602274; in the data active = survival enhancement above about 18%;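 note: cells exposed to compounds for 16 hours before the ATP read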
LGR2 inh = blocks bursicon-induced cAMP signaling via Drosophila LGR2; inhibition, % at 9.99 µM; AID 720647; HEK293 LGR2, CRE-luciferase, bursicon-stimulated, 4 h; 380,000 compounds, 0.35% hits;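 active = drop in luminescence signal, shown as inhibition above about 50% in the replicate tests, limit read from the data, passing the limit was not always enough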;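 note: agonist challenge used bursicon conditioned medium at about half maximal strength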
TWEAK Fn14 block = TWEAK-Fn14 signaling inhibition; TWEAK-stimulated Fn14 reporter cells, luciferase luminescence, 8 h; AID 1159606; 360,000 compounds, 2% hits; inhibition, % at 10 µM; in the data active = inhibition above about 50%
* hit, by the source's call; / = no result shown. Hits are enriched below; roughly 2.3% of the tested compounds scored in any of these assays.

SMILES	HIF-2a block	CF NFkB inh	KKLEB cytotox	hiPSC survival	LGR2 inh	TWEAK Fn14 block
COc1cccc(-c2nc3ccccc3s2)c1O	-30	-21	-39	-2	53*	48
O=C(Nc1ccccc1)c1cc(C2CCCN(C(=O)C/C=C/c3ccccc3)C2)on1 (configuration not stated)	-148	-1	0	-1	-40	7
O=C(CNC(=O)C1CCCCC1)OCC(=O)c1ccc(F)cc1	5	6	-17	4	-3	2
CC(C)NC(=O)N1[C@H](CO)[C@@H]2c3ccccc3N(C(=O)c3ccc(F)cc3)C[C@@H]21	/	/	/	/	5	/
O=C(NC(=S)Nc1ccc(S(=O)(=O)N2CCCCC2)cc1)c1cccs1	16	12	1	1	4	4
O=C(C(Br)=Cc1ccccc1)c1ccccc1	86*	94*	-43	-3	32	93*
COc1cc2c(cc1OC)CN(Cc1nc3ccsc3c(=O)[nH]1)CC2	0	18	-1	4	/	77*
c1ccc2c(c1)oc1c(Nc3ccc(CN4CCOCC4)cc3)ncnc12	-177	-26	-13	-2	/	75*
CC(=NCc1ccco1)c1c(C)[nH]n(-c2nc3ccccc3s2)c1=O	-33	8	-2	-1	/	90*
O=[N+]([O-])c1cccc(-c2csc(N/N=C/c3cccc(O)c3)n2)c1	-275	40	11	4	17	58*
C=CCN1c2ccccc2[C@]23C[C@@H](C(=O)OC)N(C(=O)OCC)C2=NC(C(=O)OC)=C(C(=O)OC)[C@H]13	14	-11	4	-3	2	18
Cc1c(C(=O)N2CCN(Cc3ccc4c(c3)OCO4)CC2)sc2ncnc(N3CCN(c4ccccc4F)CC3)c12	-20	-24	-18	0	20	88*
Cc1cccc(C)c1N1CCN(C(c2cc3ccccc3o2)c2nnnn2C(C)(C)C)CC1 (configuration not stated)	-25	/	/	0	/	53*
CC1=CC(=O)C(Sc2ccc(C)cc2)=CC1=O	10	80*	-36	-3	/	25
CCC(CC)NC(=O)c1cc2c(C)nn(Cc3ccccc3Cl)c2s1	1	9	-2	-1	/	74*
COc1ccc2oc(C(=O)N3CCN(C(c4ccccc4)c4ccccc4)CC3)c(C)c2c1	24	27	-8	0	11	9
CCNC(=O)Nc1ccc2c(c1)C(=O)N(C)[C@H]1CC[C@H](CC(=O)Nc3ccccc3)O[C@@H]1CO2	/	/	/	/	-10	/
CO[C@H]1CN(C)C(=O)c2cc(NC(=O)C3CC3)ccc2OC[C@@H](C)N(C(=O)C2CCCCC2)C[C@H]1C	/	/	/	/	3	/
CCC1CSC(Nc2ccc(C(=O)/C=C/c3cccc(C)c3)cc2)=N1 (configuration not stated)	-84	24	-15	-2	/	52*
COc1ccc(-c2cc(C(=O)NN)[nH]n2)cc1	9	-5	5	0	-14	53*
O=C(CSc1nnc(-c2c[nH]c3ccccc23)o1)N(Cc1ccccc1)c1ccc(F)cc1	-76	-4	20	3	/	64*
CC[C@H](C)[C@H]1O[C@]2(CC[C@@H]1C)C[C@@H]1C[C@@H](CC=C(C)[C@@H](O[C@H]3C[C@H](OC)[C@@H](O[C@H]4C[C@H](OC)[C@@H](O)[C@H](C)O4)[C@H](C)O3)[C@@H](C)C=CC=C3CO[C@@H]4[C@H](O)C(C)=C[C@@H](C(=O)O1)[C@]34O)O2	53*	56*	-51*	2	/	100*
O=C(c1cnccn1)N1CC(=O)N2[C@H](CO)[C@@H](c3ccc(C#CC4CCCC4)cc3)[C@@H]2C1	/	/	/	/	22	/
CCC(=O)N1CC[C@@H]2[C@H](CO)Nc3ccc(C#Cc4ccccc4)cc3[C@@H]21	/	/	/	/	17	/
Cc1cccnc1NC(=O)c1ccc(OCC2CCCO2)cc1 (configuration not stated)	-106	15	-24	-1	-4	-17
SMILES	HIF-2a block	CF NFkB inh	KKLEB cytotox	hiPSC survival	LGR2 inh	TWEAK Fn14 block
Cc1ccc(S(=O)(=O)NCC[C@H]2CC[C@@H](NC(=O)c3ccccn3)[C@@H](CO)O2)cc1	/	/	/	/	-14	/
CN(C)C(=O)CSc1ncnc2scc(-c3ccccc3)c12	13	9	-5	-1	-17	-1
COc1ccc(NC(=O)N2CCCc3ccccc32)c(OC)c1	-23	2	-12	1	3	51*
CCN(CC)C(=O)c1cccc(-c2csc(C(O)c3cccc(Cl)c3)n2)c1 (configuration not stated)	11	-6	-3	-2	25	61*
O=c1oc(-c2ccccc2)nc2sc3c(c12)CCCC3	-366	4	-9	0	-40	53*
O=C1NCCN1CCNS(=O)(=O)c1ccc(F)cc1	21	-8	11	-1	4	53*
CCc1cc2c(COC(=O)c3cccc(S(C)(=O)=O)c3)cc(=O)oc2cc1O	0	12	-5	0	1	56*
COc1ccc2c3c([nH]c2c1)[C@H](CO)N(C(=O)C1CCCC1)CC31CCN(S(C)(=O)=O)CC1	/	/	/	/	-5	/
CCCC(C)C(=O)N(Cc1ccccc1)c1ccccn1 (configuration not stated)	-10	8	-3	0	/	61*
O=C1C(=Cc2ccccn2)CCc2ccccc21	-77	61*	-5	-3	5	54*
COc1ccc(CCNC(=O)c2nnn(-c3ccc4c(c3)OCCO4)c2N)cc1OC	51*	9	-3	-1	/	97*
COc1ccccc1-c1csc(NC(=O)c2ccc(N3C(=O)CCC3=O)cc2)n1	1	-9	14	2	8	51*
CCN1/C(=C/C=C/c2oc3ccc(-c4ccccc4)cc3[n+]2CC)Oc2ccc(-c3ccccc3)cc21	86*	-412	-20	-1	37	56*
Cc1nc(Nc2ccc(S(=O)(=O)N3CCCCC3C)cc2)c2nnn(Cc3ccccc3)c2n1 (configuration not stated)	26	9	-3	0	6	66*
CCOc1cc(/C=C(\CC(=O)O)c2nc3ccccc3s2)ccc1OC	8	32	-9	0	-13	62*
O=C(CC1CC1)Nc1ccc2c(c1)[C@@H]1C[C@H](CC(=O)NC3CCCCC3)O[C@H](CO)[C@@H]1O2	/	/	/	/	-6	/
CCCNC(=O)N1C[C@@H](C)[C@@H](OC)CN(C)C(=O)c2cc(NC(=O)C3CCC3)ccc2OC[C@@H]1C	/	/	/	/	8	/
COc1cc2cc3c(N)c(C(=O)Nc4sc(C)c(C)c4C#N)sc3nc2cc1OC	-6	89*	-100*	-1	/	-8
CCCNC(=O)N(C)C[C@@H]1Oc2ncc(-c3ccccc3F)cc2C(=O)N([C@H](C)CO)C[C@@H]1C	/	/	/	/	-14	/
Cc1ccc([N+](=O)[O-])cc1N=Nc1c(-c2ccc([N+](=O)[O-])cc2)[nH]n(C(N)=S)c1=O	-29	-27	-44	0	/	81*
C[C@@H]1CCCCO[C@H](CN(C)C(=O)CCC(F)(F)F)[C@H](C)CN([C@@H](C)CO)C(=O)c2cc(NS(C)(=O)=O)ccc2O1	/	/	/	/	24	/
C[C@@H]1CN([C@@H](C)CO)C(=O)c2cc(NC(=O)Nc3ccc(C(F)(F)F)cc3)ccc2O[C@@H](C)CCCCO[C@H]1CN(C)C(=O)Nc1ccccc1	/	/	/	/	-5	/
COc1ccc(S(=O)(=O)N2c3ccccc3OCC2C)cc1 (configuration not stated)	29	18	-8	-1	-2	9
Cc1cc(C)cc(Nc2ncc3c(n2)CCCC3=O)c1	-43	-11	6	-1	37	71*
